Results: PubChem BioAssay (NCI)
Several values for one entry are separate records, joined by “and”; a condition that tells them apart may be missing. Equal values may be shown once. Compounds without any hit were thinned out: in the full panel of roughly 83,000, 20% have a hit.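 Single-dose data. Exposure time 48 hours. Values below 10 considered active.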 Activity calls are given as the source filed them.

System: BT-549 breast
Experiment: NCI-60 one-dose screen, 48 h (100 = growth as untreated, 0 = no growth, -100 = all killed)
Conditions: 10 µM unless noted

SMILES	growth
O=C(CSc1nnc(-c2ccc(-c3nc4ccccc4[nH]3)cc2)o1)Nc1ccc(Br)cc1	37.1% (inactive)
COc1ccc2c(c1)N=c1c-2cc2c(O)[nH]c(=S)n2c1=O	32.4% (inactive)
CN(C(=O)CN1C(=O)/C(=C/c2ccco2)SC1=S)C1CCS(=O)(=O)C1 (stereo not given)	91.3% (inactive)
CCOc1ccc2[nH]c(=O)c(C(c3nnnn3CC3CCCO3)N3CCN(Cc4ccccc4)CC3)cc2c1 (stereo not given)	81.7% (inactive)
N#CC1=C(c2cccs2)Nc2c(c(-c3ccccc3)nn2-c2ccccc2)C12C(=O)Nc1ccc(Cl)cc12 (stereo not given)	-21.7% (active)
COc1ccc(-c2nc3ccccc3n2CC(=O)N=Nc2c(O)[nH]c3ccc(OC)cc23)cc1	20.5% (inactive)
O=C(NC(=S)N1CCN(c2ncnc3c2cnn3-c2ccccc2)CC1)c1ccc(Br)cc1	65.1% (inactive)
COc1c(B(O)O)cc(F)cc1-c1nc2ccc3[nH]ncc3c2c2c1COCC2	-7.9% (active)
CC1=C(C(=O)Nc2ccccc2)C(c2cccc(Cl)c2Cl)n2c(nc3ccccc32)N1 (stereo not given)	71% (inactive)
CC(Nc1ncnc2ccc(-c3ccc4oc(N)nc4c3)cc12)c1ccccc1 (stereo not given)	-21.6% (active)
CNc1nc2ccccc2n2c(-c3ccc(O)c(O)c3)cnc12	-22.3% (active)
COc1cc(/C=C/C(=O)c2cnn(-c3cc(=O)[nH]c4ccc(Br)cc34)c2C)cc(OC)c1OC	-44.7% (active)
COc1ccc(/C=C/C(=O)c2ccc(OC)c(S(N)(=O)=O)c2)c(C(F)(F)F)c1	-78.9% (active)
COc1ccc(S(=O)(=O)Nc2ccc(-c3ccc4c(c3)NC(=O)/C4=C\c3ccc[nH]3)cc2)cc1OC	13.3% (inactive)
COC(=O)c1ccc(-c2c(-c3ccccc3)c(F)c3oc(C(=O)OC)c(N)c3c2-c2ccccc2)cc1	95.7% (inactive)
O=C(COc1ccc(/C=C2/C(=O)Nc3ccc(Cl)cc32)cc1)Nc1ccc(Br)cc1	-34.2% (active)
O=C(CSc1nc2ccccc2c(=O)[nH]1)NNC(=O)c1ccccc1Cl	160% (inactive)
COc1ccc2[nH]cc(-c3cc4nc(-c5cn(C)c6ncccc56)cc(N)n4n3)c2c1	-8.26% (active)

SMILES	growth
COc1cc2cc(C(=O)N3C[C@@H](CCl)c4c3cc(OC(=O)N(CCC(=O)N3CCN(C)CC3)C3CCCCC3)c3ccccc43)[nH]c2c(OC)c1OC	-94.4% (active)
CC[C@]12C=CCN3CC[C@@]4(c5ccc(OC)cc5N(C)[C@H]4[C@@](O)(C(=O)OC)[C@@H]1OC(=O)CCCC[P+](c1ccc(F)cc1)(c1ccc(F)cc1)c1ccc(F)cc1)[C@@H]32	-23.5% (active)
O=C(Nc1nc2ccc([N+](=O)[O-])cc2s1)Nc1ccccc1F	-13.8% (active)
O=C1C=CC(=CC=C2N(Cc3ccc4ccccc4c3)c3ccccc3N2Cc2ccc3ccccc3c2)C=C1	9.59% (active) and 29.8% (inactive)
O=c1[nH]c2ccccc2cc1COc1ccc(Nc2nccc(-c3ccc(Cl)cc3)n2)cc1	99.3% (inactive)
CC1=C(C(=O)Nc2ccccc2)C(c2ccc3ccccc3c2)n2c(nc3ccccc32)N1 (stereo not given)	92.9% (inactive)
O=C1CC(c2ccc(I)cc2)OC2C=Cc3ccccc3C12 (stereo not given)	108% (inactive)
COc1ccc(C(=O)/C=C/c2ccc3c(c2)OCCO3)cc1S(N)(=O)=O	65.4% (inactive)
O=C(Cn1c(-c2ccccc2)nc2ccccc21)N=Nc1c(O)[nH]c2ccc(Br)cc12	-53.7% (active)
Cn1cc(-c2cc3nc(-c4cn(C)c5ncc(Br)cc45)cc(N)n3n2)c2cc(F)ccc21	44.9% (inactive)
O=C1Nc2ccccc2/C1=C/C(=O)c1cc2ccccc2oc1=O	111% (inactive)
CCC(=O)c1c2c(c3ccc4c5ccccc5ccc4n13)C(=O)c1ccccc1C2=O	114% (inactive)
COc1ccc(C(=O)NNC(=O)CSc2nc3sc4c(c3c(=O)n2-c2ccc(Cl)cc2)CCCC4)cc1	34.5% (inactive)
Cc1nc2sccn2c1-c1nnc(SCC(C)C)o1	88.7% (inactive)
COc1ccc([C@H]2C(C(=O)c3ccc(Cl)cc3)C3(N[C@@H]2c2ccccc2)C(=O)Nc2ccccc23)cc1 (stereo not given in full)	84.3% (inactive)
CN(C)CCCNC(=S)Nc1ccc(/C=C/c2ccc(Cl)cc2)cc1	-69.2% (active)
COc1ccc2[nH]c(=O)c(CSc3ccccc3Nc3nccc(-c4ccc(Cl)cc4)n3)cc2c1	31.6% (inactive)
